Experimental data as given in the supplement of paper PMC8253809.
“And” between values parts separate entries of the source, which are not always exact repeats. Identical values can stand only once.

Key:
Assay in all cases: growth inhibition (% activity, log2 RLU normalised to DMSO / staurosporine); higher = more growth inhibition
Settings in all cases: 33 µM
DIPGX29 = system: DIPGX29 (H3.3 K27M diffuse intrinsic pontine glioma line)
Outline: (§1)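 The growth-inhibition value is the median over replicates. pHGG cell lines and H9-derived neural stem cells on Geltrex-coated 384-well plates received approved drugs by pin tool at a single final concentration of about 33 μM, in triplicate, for 7 days at 37 °C, 5% CO2. CellTiter-Glo luminescence was log2-transformed and normalised per plate to % activity between solvent and positive control wells.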

DIPGX37 = system: DIPGX37 (H3.3 K27M diffuse intrinsic pontine glioma line)
Outline: as §1

DIPGX7 = system: DIPGX7 (H3.3 K27M diffuse intrinsic pontine glioma line)
Outline: as §1

DIPGX9 = system: DIPGX9 (diffuse intrinsic pontine glioma line)
Outline: as §1

HGGX39 = system: HGGX39 (paediatric high-grade glioma line)
Outline: as §1

HGGX6 = system: HGGX6 (H3.3 G34R paediatric high-grade glioma line)
Outline: as §1

HNSC = system: HNSC
Outline: as §1

SUDIPGIV = system: SUDIPGIV (diffuse intrinsic pontine glioma line)
Outline: as §1

SUDIPGVI = system: SUDIPGVI (diffuse intrinsic pontine glioma line)
Outline: as §1

SUDIPGXIII = system: SUDIPGXIII (diffuse intrinsic pontine glioma line)
Outline: as §1

SMILES | growth inhibition (DIPGX29) | growth inhibition (DIPGX37) | growth inhibition (DIPGX7) | growth inhibition (DIPGX9) | growth inhibition (HGGX39) | growth inhibition (HGGX6) | growth inhibition (HNSC) | growth inhibition (SUDIPGIV) | growth inhibition (SUDIPGVI) | growth inhibition (SUDIPGXIII)
N=S(=O)(O)Cc1noc2ccccc12 | -1.43% | -1.83% | -1.41% | -1.19% | -0.682% | -1.72% | -4.88% | -1.71% | -4.93% | -0.253%
CC(=O)OCC(=O)NCCCOc1cccc(CN2CCCCC2)c1 | -1.28% | 1.04% | -1.47% | -0.989% | -1.44% | 0.942% | -4.85% | -2.05% | -0.427% | -1.04%
CC(N)C12CC3CC(CC(C3)C1)C2 (stereo not given) | -0.149% | 2.59% | 0.357% | 0.266% | 1.62% | 0.391% | 1.01% | 0.585% | -0.365% | -0.4%
CC[C@H](C)C(=O)O[C@H]1C[C@@H](C)C=C2C=C[C@H](C)[C@H](CC[C@@H]3C[C@@H](O)CC(=O)O3)[C@H]21 | 6.68% | -1.93% | 8.58% | 5.72% | 16.2% | 10.8% | 51.5% | 18.1% | -6.1% | -0.657%
COC(=O)C1=C(C#N)NC(C)=C(C(=O)OC(C)C)C1c1cccc([N+](=O)[O-])c1 (stereo not given) | -1.9% | -0.628% | -0.445% | -1.03% | -1.34% | -3.12% | 5% | -1.37% | -1.47% | 1.7%
O=C(c1ccccc1)c1ccc2n1CCC2C(=O)O (stereo not given) | 1.07% | -0.408% | 0.977% | -1.13% | -0.11% | 1.54% | -1.61% | -5.47% | 0.251% | 0.0715%
CC/C(=C(/CC)c1ccc(O)cc1)c1ccc(O)cc1 | -0.353% | 0.261% | 1.61% | 0.802% | -1.26% | -0.016% | -1.62% | 0.624% | 0.165% | -10.6%
N[C@@H](Cc1cc(I)c(Oc2ccc(O)c(I)c2)c(I)c1)C(=O)O | 3.32% | 3.94% | 1.41% | 2.64% | 5.93% | -3.21% | 13.2% | 14.9% | 10.1% | 0.729%
CO[C@H]1/C=C/O[C@@]2(C)Oc3c(C)c(O)c4c(O)c(c(/C=N/N5CCN(C)CC5)c(O)c4c3C2=O)NC(=O)/C(C)=C\C=C\[C@H](C)[C@H](O)[C@@H](C)[C@@H](O)[C@@H](C)[C@H](OC(C)=O)[C@@H]1C | -0.241% | -0.311% | -0.321% | -1.43% | 0.825% | 3.31% | -3.9% | -0.0069% | -1.69% | 1.7%
C[C@H](N)[C@H](O)c1cccc(O)c1 | 2.35% | 0.0235% | 1.7% | 1.54% | 5.08% | 0.73% | 3.77% | 1.73% | 4.42% | 1.04%
CN1CCOC(c2ccccc2)c2ccccc2C1 (stereo not given) | -3.82% | -1.11% | -0.00387% | -2.6% | -1.87% | -4.34% | 19.3% | -1.45% | -8.5% | 2.52%
NC(=O)c1ncn([C@@H]2O[C@H](CO)[C@@H](O)[C@H]2O)c1N | 1.44% | 1.81% | 1.73% | 2.02% | 2.08% | 0.815% | 5.91% | 0.00762% | 2.75% | -1.11%
CCN(CCCc1ccccc1)CCCc1ccccc1 | 2.04% | 0.545% | 5.69% | 0.438% | 7.1% | 5.46% | 4.87% | 0.248% | -1.23% | -0.1%
O=C(Nc1ccc([N+](=O)[O-])cc1Cl)c1cc(Cl)ccc1O | 43.9% | -2.57% | 24.1% | 2.53% | 4.01% | 5.02% | 7.85% | 16.6% | 3.13% | 61.3%
Nc1ccc(S(N)(=O)=O)cc1 | -0.377% | 1.14% | 0.22% | 1.31% | 2.44% | 0.596% | -1.62% | -1.35% | 0.652% | 1.2%
c1ccc2[nH]c(-c3cscn3)nc2c1 | -1.25% | 0.956% | -0.782% | 0.56% | 0.84% | 1.32% | -1.65% | 0.977% | 1.13% | 0.000357%
CCn1cc(C(=O)O)c(=O)c2cc(F)c(N3CCN(C)CC3)cc21 | 0.946% | 0.351% | 1.65% | 1.44% | 2.84% | 0.565% | 3.22% | 1.47% | 1.27% | 1.57%
CCCCOc1cc(C(=O)OCCN(CC)CC)ccc1N | 0.216% | -0.547% | 1.69% | 0.918% | 14.2% | 9.49% | -2.2% | 4.07% | -0.0266% | 2.42%
CCOc1ccc(NC(C)=O)cc1 | 1.41% | 1.55% | 3.09% | 2.76% | 2.76% | -0.142% | 47.6% | 2.49% | -4.96% | 1.58%
CCOC(=O)[C@H](CCc1ccccc1)N[C@H]1CCc2ccccc2N(CC(=O)O)C1=O | -0.274% | -0.666% | 0.62% | -1.51% | -0.668% | -3.48% | 0.9% | -2.69% | -7.43% | -0.0284%
COc1ccc(C2C(=O)c3ccccc3C2=O)cc1 | -0.495% | 1.03% | -0.141% | 0.658% | -0.413% | 1.25% | 2.05% | -1.32% | -1.7% | 1.54%

SMILES | growth inhibition (DIPGX29) | growth inhibition (DIPGX37) | growth inhibition (DIPGX7) | growth inhibition (DIPGX9) | growth inhibition (HGGX39) | growth inhibition (HGGX6) | growth inhibition (HNSC) | growth inhibition (SUDIPGIV) | growth inhibition (SUDIPGVI) | growth inhibition (SUDIPGXIII)
CCOC(=O)n1ccn(C)c1=S | 1.7% | 2.04% | 0.732% | 1.21% | 0.889% | 2.62% | 0.384% | -0.192% | 2.2% | -16.1%
O=c1[nH]c(=O)n(C2CCCO2)cc1F (stereo not given) | -0.615% | 0.56% | -0.536% | -0.0713% | 1.51% | -0.669% | -0.796% | -1.49% | -0.356% | -6.49%
CC1=NN(c2ccccc2)C(=O)C1 | -3.36% | -1.06% | -0.361% | -0.407% | -0.249% | -3.17% | -4.84% | 1.69% | -1.55% | -0.303%
CCCc1cc(C(N)=S)ccn1 | -2.06% | -0.994% | -2.65% | -1.15% | -0.973% | 0.551% | -2.9% | -2.46% | -0.254% | 0.671%
CS(=O)(=O)Nc1ccc([N+](=O)[O-])cc1Oc1ccccc1 | 0.913% | 1.17% | 0.12% | 0.568% | 2.03% | -1.72% | 27.3% | -3.67% | -1.3% | -2.23%
O=C(O)/C=C/c1ccc(Cn2ccnc2)cc1 | -4.29% and 0.0234% | -1.97% and 1.55% | -2.07% and 1.39% | -1.94% and 0.49% | -2.45% and 1.57% | -3.87% and 2.09% | 1.95% and -1.58% | -2.48% and 0.0369% | -6.52% and 1.83% | -0.879% and -16.2%
Cc1cc2c(cc1S(N)(=O)=O)S(=O)(=O)CCC2 | 0.849% | 2.86% | -0.717% | 1.06% | 0.974% | 0.857% | -0.336% | -0.262% | 2.41% | 1.65%
CCCN(CCC)S(=O)(=O)c1ccc(C(=O)O)cc1 | -1.26% | 2.49% | 0.672% | 0.0871% | 1.02% | -3.52% | 8.98% | 1.56% | -6.21% | 0.262%
O=C(CCCN1CCN(c2ccccn2)CC1)c1ccc(F)cc1 | 1.87% | 0.83% | 5.21% | 1.29% | 4.4% | 3.31% | 1.17% | 0.0159% | -3.95% | 2.26%
Cc1cn(C2C=CC(CO)O2)c(=O)[nH]c1=O (stereo not given) | 0.293% | -1.7% | -0.477% | 0.481% | -0.264% | -0.492% | 1.41% | -1.27% | 1% | 0.705%
CCS(=O)(=O)CCn1c([N+](=O)[O-])cnc1C | -0.456% | 1.05% | -1.24% | -0.171% | -0.367% | -1.57% | -1.98% | -0.809% | -3.73% | 0.464%
O=C(O)c1cc(-c2ccccc2)nc2ccccc12 | 0.382% | 2.97% | 0.465% | 2.04% | 1.46% | 1.01% | -0.619% | -1.08% | 2.54% | 0.975%
Nc1c(CC(=O)O)cccc1C(=O)c1ccccc1 | -1.69% | -2.54% | -0.79% | -0.667% | -0.264% | -1.13% | -2.43% | -5.49% | -5.35% | 1.21%
C[C@]12CC[C@@H]3c4ccc(O)cc4C[C@@H](CCCCCCCCC[S+]([O-])CCCC(F)(F)C(F)(F)F)[C@H]3[C@@H]1CC[C@@H]2O (stereo not given in full) | 0.0636% | 0.16% | 0.804% | -0.923% | 8.06% | -1.09% | 2% | -0.255% | -0.348% | 2.55%
Nc1c2ccccc2nc2ccccc12 | 17.5% | 1.87% | 5.31% | 20.4% | 12.2% | 14.7% | 58.1% | 14.3% | 5.87% | 0.896%
CO[C@@H]1[C@@H](OC(N)=O)[C@@H](O)[C@H](Oc2ccc3c(O)c(NC(=O)c4ccc(O)c(CC=C(C)C)c4)c(=O)oc3c2C)OC1(C)C | -0.0643% | 3.02% | 1.66% | 0.55% | 3.59% | -2.58% | 12.1% | 4.51% | 2% | -0.64%
CC(COc1ccccc1)N(CCCl)Cc1ccccc1 (stereo not given) | -2.73% | -0.547% | 0.876% | -1.7% | -4.31% | -3.53% | 41.4% | -2.44% | -7.02% | 1.89%
CO/N=C(\C(=O)N[C@@H]1C(=O)N2C(C(=O)O)=C(Cn3ccc(=N)n3CCO)CS[C@H]12)c1csc(N)n1 | -0.673% | 1.46% | 0.0521% | 0.497% | -0.232% | 0.395% | -1.19% | -0.702% | 0.0229% | 1.31%
CCOC(=O)O[C@]1(C(=O)OCCl)CC[C@H]2[C@@H]3CCC4=CC(=O)C=C[C@]4(C)[C@H]3[C@@H](O)C[C@@]21C | 1.63% | 4.19% | 2.28% | 3.44% | 2.53% | 2.56% | 1.32% | -2.17% | 3.04% | -2.19%
CN1CC(=O)NC1=N | 1.19% | -0.026% | 4.55% | 2.89% | 6.17% | 2.06% | 10.1% | 2.65% | 3.88% | 1.35%
